Compound activity from PubChem BioAssay.
Hits are enriched below; roughly 28% of the tested compounds scored in any of these assays.
CD11b adhes inh: inhibitors of CD11b/CD18 adhesion to fibrinogen, primary screen, K562 cells, luminescence; AID 1497, 2009; ATPlite luminescence; Mn2+ added to activate the integrin; Integrin beta-2 (Homo sapiens) + Integrin alpha-M (Homo sapiens), P05107+P11215; inhibition, % at 10 µM; 93,000 compounds, 0.54% hits;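 active = primary inhibition of 50% or more at 10 µM, then 40% or more on retest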
Mac1 fbg enh: enhancers of CD11b/CD18 adhesion to fibrinogen, primary screen, K562 cells, luminescence | activation, % at 10 µM | ATPlite luminescence | 93,000 compounds, 0.07% hits;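 active = 10 µM primary screen giving 50% or more activity, confirmed by 40% or more on retest at that dose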
CYP2C19 act: human CYP2C19 activators, primary screen, biochemical, luminescence | Cytochrome P450 2C19 (Homo sapiens), P33261 | 96,000 tested, under 10 active | AID 1025, 2008 | activation factor at 5 µM | recombinant CYP2C19, luciferin-H EGE luminescence; hits give high values; 0 = fully inhibited enzyme, 1 = untreated enzyme;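 active = activation factor of at least 2 at 5 µM in the primary screen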;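 also: 0 = wells with 2.5 mM tranylcypromine and 1 = vehicle-only wells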
CYP2C9 inh: blockers of cytochrome P450 2C9 activity – biochemical, luminescence, ADME assay, primary screen. P11712. CYP2C9 Supersomes, luciferin-H conversion. inhibition, % at 5 µM. 96,000 compounds, 20% hits. AID 777, 2007;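 active = blocking of liver enzyme CYP2C9 beyond about 50% at 5 µM, limit read from the data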
Target sequence (P11712 whole entry, looked up): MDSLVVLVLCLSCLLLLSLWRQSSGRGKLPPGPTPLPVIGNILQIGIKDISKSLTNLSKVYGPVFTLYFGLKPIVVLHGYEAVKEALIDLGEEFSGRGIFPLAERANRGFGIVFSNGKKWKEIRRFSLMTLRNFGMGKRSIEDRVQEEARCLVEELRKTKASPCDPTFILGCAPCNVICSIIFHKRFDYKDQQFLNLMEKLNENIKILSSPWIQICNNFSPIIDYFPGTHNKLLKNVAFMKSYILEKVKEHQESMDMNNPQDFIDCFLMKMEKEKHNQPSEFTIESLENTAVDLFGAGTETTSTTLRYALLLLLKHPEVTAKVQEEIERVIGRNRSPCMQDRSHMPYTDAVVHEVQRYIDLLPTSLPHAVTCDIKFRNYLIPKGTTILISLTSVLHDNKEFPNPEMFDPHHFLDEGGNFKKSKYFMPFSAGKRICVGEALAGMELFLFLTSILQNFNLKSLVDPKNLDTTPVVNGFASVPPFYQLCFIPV
CYP2C19 inhib: blockers of cytochrome P450 2C19 activity – biochemical, luminescence, ADME assay, primary screen. P33261. CYP2C19 Supersomes, luciferin-H EGE luminescence, 30 min. inhibition, % at 5 µM. 96,000 compounds, 21% hits. AID 778, 2007;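 active = CYP2C19 inhibition above a set limit at 5 µM in the primary screen, cut at about 50% in these data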;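 also: plate controls were negative control wells for no effect and 2.5 mM tranylcypromine positive control for full effect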
CYP2C9 act: human CYP2C9 activators, primary screen, biochemical, luminescence. recombinant CYP2C9, luciferin-H conversion; hits give high values; factor 1 = untreated enzyme, 0 = blocked. activation factor at 5 µM. 96,000 compounds, 1.4% hits. AID 1024, 2008;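 active = activation factor of 2 or more for CYP2C9 at a 5 µM dose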;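 also: 0 = sulfaphenazole-blocked wells and 1 = vehicle-only wells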
The depositor's hits bear a star.

How did CCOC(=O)c1sc2nc(CC(=O)OC)nc(NCc3ccco3)c2c1C do in these assays?
CYP2C19 act: 0.4; CYP2C9 inh: 84*; CYP2C19 inhib: 61*; CYP2C9 act: 0.2

What do the screens show for `O=C(Nc1ccc(Br)cc1)c1cccn1-c1ncc(C(F)(F)F)cc1Cl`?
CYP2C19 act: 0.8; CYP2C9 inh: 32; CYP2C19 inhib: 25; CYP2C9 act: 0.7

How did O=C(OCCOc1ccc(Br)cc1)c1cnccn1 do in these assays?
CD11b adhes inh: 3; Mac1 fbg enh: -6; CYP2C19 act: 0.4; CYP2C9 inh: -6; CYP2C19 inhib: 62*; CYP2C9 act: 1.1

Results for COCCOC(=O)C1=C(C)NC2=C(C(=O)CC(C)(C)C2)C1c1ccc2c(c1)OCO2 (stereo not drawn) ?
CD11b adhes inh: -2; Mac1 fbg enh: 2; CYP2C19 act: 0.1; CYP2C9 inh: 82*; CYP2C19 inhib: 90*; CYP2C9 act: 0.2

Results for CCOCc1nc(C)c(Cl)c(NS(=O)(=O)c2ccc(N)cc2)n1 ?
CD11b adhes inh: -16; Mac1 fbg enh: 1; CYP2C19 act: 1; CYP2C9 inh: 24; CYP2C19 inhib: -4; CYP2C9 act: 0.8

What do the screens show for `c1ccc(-c2noc(CSc3nnnn3-c3ccccc3)n2)cc1`?
CD11b adhes inh: -11; Mac1 fbg enh: 0; CYP2C19 act: 0.4; CYP2C9 inh: 54*; CYP2C19 inhib: 63*; CYP2C9 act: 0.5

How did CC(C)(C)NS(=O)(=O)c1ccc(CCC(=O)NCc2ccco2)cc1 do in these assays?
CD11b adhes inh: -20; Mac1 fbg enh: -1; CYP2C19 act: 0.7; CYP2C9 inh: 67*; CYP2C19 inhib: 34; CYP2C9 act: 0.3

How did CN(c1ccc(OCC(=O)N2CCCCC2)cc1)S(=O)(=O)c1cccs1 do in these assays?
CD11b adhes inh: -15; Mac1 fbg enh: -3; CYP2C19 act: 0.5; CYP2C9 inh: 69*; CYP2C19 inhib: 47; CYP2C9 act: 0.3

How did O=C(COC(=O)CC12CC3CC(CC(Br)(C3)C1)C2)NC(=O)NCc1ccco1 do in these assays?
CYP2C19 act: 0.5; CYP2C9 inh: 64*; CYP2C19 inhib: 46; CYP2C9 act: 0.4

What do the screens show for `CCN(CC)c1ncn(Cc2c(Cl)cccc2Cl)c2ncnc1-2`?
CYP2C19 act: 0.6; CYP2C9 inh: 36; CYP2C19 inhib: 35; CYP2C9 act: 0.6

What do the screens show for `CC(Oc1ccc(C(C)(C)C)cc1)c1ccnc2nc(/N=C/N(C)C)nn12` (stereo not drawn)?
CD11b adhes inh: -1; Mac1 fbg enh: -5; CYP2C19 act: 0.9; CYP2C9 inh: 13; CYP2C19 inhib: 6; CYP2C9 act: 0.9

How did O=C(CSc1ccsc1[N+](=O)[O-])N1CCN(c2ccc(Cl)cc2)CC1 do in these assays?
CD11b adhes inh: -17; Mac1 fbg enh: 28

Results for c1ccc(-c2nnc3sc(-c4csc5c4CCCC5)nn23)cc1 ?
CD11b adhes inh: 18; Mac1 fbg enh: -4; CYP2C19 act: 0.9; CYP2C9 inh: -4; CYP2C19 inhib: 9; CYP2C9 act: 1

What do the screens show for `O=C(Nc1ccc(N2CCCC2)c(Cl)c1)c1ccccc1[N+](=O)[O-]`?
CD11b adhes inh: 0; Mac1 fbg enh: -4

How did Cc1ccc(S(=O)(=O)N2CCCC(C(=O)NCc3cccnc3)C2)cc1Cl (stereo not drawn) do in these assays?
CD11b adhes inh: -14; Mac1 fbg enh: -2; CYP2C19 act: 0.1; CYP2C9 inh: 23; CYP2C19 inhib: 86*; CYP2C9 act: 0.8

Results for O=C(NCc1ccco1)c1ccc(Cn2c(=O)c3ccccc3n(Cc3cccc(Cl)c3)c2=O)cc1 ?
CD11b adhes inh: -4; Mac1 fbg enh: 13; CYP2C19 act: 1; CYP2C9 inh: 0; CYP2C19 inhib: 2; CYP2C9 act: 1

How did Cc1cccc(/C=N/NC(=O)C(C)Nc2cccc3ccccc23)n1 (stereo not drawn) do in these assays?
CD11b adhes inh: 2; Mac1 fbg enh: -3; CYP2C19 act: 0.3; CYP2C9 inh: 8; CYP2C19 inhib: 71*; CYP2C9 act: 0.9
